A selection: hits, their analogues and other compounds. The true share with any hit is near 4.3%.
FAS TE block: FAS thioesterase domain inhibitors, primary screen, biochemical, fluorescence intensity, uHTS; Fatty acid synthase (Homo sapiens), P49327; AID 602261, 2012; inhibition, % at 15 µM; recombinant FAS-TE, OMFH fluorogenic substrate, fluorescence endpoint; hit rate 0.67% among 360,000;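 active = compounds whose normalised, plate-corrected inhibition of enzyme fluorescence in the single-dose primary screen is 50% or more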;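 note: 0% = DMSO with enzyme and 100% = substrate without enzyme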
HGIII-sPLA2 inh: human group III sPLA2 inhibitors, primary screen, biochemical, QFRET, BODIPY PC-A2 liposome substrate; hit rate 0.56% among 370,000; Group 3 secretory phospholipase A2 (Homo sapiens), Q9NZ20; inhibition, % at 12.2 µM; QFRET BODIPY PC-A2 liposome hydrolysis, fluorescence;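 active = inhibition above mean plus 3 SD of compounds lying within the high and low control bounds, cut at about 19% in these data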;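 note: 0% = median of test compound wells and 100% = no enzyme DMSO wells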
ADAM17 inh: ADAM17 inhibitors, primary screen, biochemical, QFRET. Disintegrin and metalloproteinase domain-containing protein 17 (Homo sapiens), P78536. recombinant ADAM17, EDANS/DABCYL FRET peptide cleavage. inhibition, % at 6.95 µM. hit rate 0.83% among 370,000. AID 720648, 2013;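 active = inhibition above the mean of compounds lying between control limits plus 3 SD, set per campaign, cut at about 8.5% in these data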;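 note: 0% = DMSO-only wells as the low control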
ADAM10 inh: human ADAM10 inhibitors, primary screen, biochemical, QFRET, HTS | hit rate 0.62% among 370,000 | recombinant ADAM10, EDANS/DABCYL FRET peptide cleavage, 3 h | inhibition, % at 7 µM | AID 720582, 2013 | Disintegrin and metalloproteinase domain-containing protein 10 (Homo sapiens), O14672;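 active = inhibition above a per-campaign cutoff equal to the mean of compounds falling between control-based bounds plus 3 SD, cut at about 20% in these data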;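 note: 0% = DMSO wells while the 100% control is not disclosed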
Target sequence (O14672 214-748 limits assumed): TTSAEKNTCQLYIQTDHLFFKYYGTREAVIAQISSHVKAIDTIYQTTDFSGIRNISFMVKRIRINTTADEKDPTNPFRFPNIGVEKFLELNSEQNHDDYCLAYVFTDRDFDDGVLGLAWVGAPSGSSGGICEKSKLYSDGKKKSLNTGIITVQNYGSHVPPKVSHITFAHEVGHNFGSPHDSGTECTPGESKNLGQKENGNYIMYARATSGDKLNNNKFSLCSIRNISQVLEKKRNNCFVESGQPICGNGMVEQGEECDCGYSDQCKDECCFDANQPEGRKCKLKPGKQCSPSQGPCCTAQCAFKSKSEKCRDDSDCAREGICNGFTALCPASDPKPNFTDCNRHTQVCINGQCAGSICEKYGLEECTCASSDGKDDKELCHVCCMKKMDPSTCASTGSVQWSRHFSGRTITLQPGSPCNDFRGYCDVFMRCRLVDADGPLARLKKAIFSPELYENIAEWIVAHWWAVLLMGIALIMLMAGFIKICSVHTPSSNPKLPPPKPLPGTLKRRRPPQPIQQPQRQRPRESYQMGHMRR
GRIN3A LBD mod: binders of NR3A ligand-binding domain, primary screen, biophysical, differential scanning fluorimetry, uHTS. NR3A LBD differential scanning fluorimetry, Tm shift; 0% = protein alone, 100% = glycine-bound protein. Tm shift relative to glycine control, % at 25 µM. hit rate 2.5% among 340,000. AID 1259313, 2017;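 active = melting temperature shift of at least 10% of the positive control shift, at one fixed dose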
Starred values were filed as active, the others as inactive; · = not tested or not shown.

SMILES	FAS TE block	HGIII-sPLA2 inh	ADAM17 inh	ADAM10 inh	GRIN3A LBD mod
O=C(COC(=O)CCCSc1nc2ccccc2[nH]1)Nc1ccc(Cl)cc1	6	-11	1	1	16*
NC(=O)c1ccsc1NC(=O)CSc1n[nH]c(N)n1	-8	-7	-1	-5	2
COc1cc(/C=N/NC(=O)c2cc3c(ccc4ccccc43)o2)cc(OC)c1O	4	-19	-25	-59	·
O=C(Nc1ccc2nsnc2c1)c1ccc2c(c1)OCO2	2	·	·	·	14*
Cc1cc(O)c(NC(=O)c2cccc([N+](=O)[O-])c2)cc1C	3	-5	-5	0	17*
CCN(CC)CCn1c(-c2ccc(C)cc2)nc(=S)c2c1CC(C)(C)OC2	-2	11	-3	-6	14*
Cn1cccc1-c1cc(C(=O)N/N=C/c2ccc([N+](=O)[O-])cc2)[nH]n1	0	-13	7	9	28*
Cc1cc(C)cc(C(=O)OCCN2CCN(C3CN(Cc4cn(Cc5ccc([N+](=O)[O-])cc5)nn4)S(=O)(=O)C3)CC2)c1 (configuration not stated)	·	-3	-10	-12	·
O=C(Nc1ccccc1)Nc1ccccc1Br	0	-2	1	9	-12
O=C(NCCCc1ccccc1)OC1CC2CC1[C@H]1CCCCN1[C@H]2Cc1ccccc1 (some centres not stated)	·	-3	-3	-2	·
O=C(Nc1ccc2c(c1)Cc1ccccc1-2)c1ccco1	13	-14	-4	-6	22*
O=C(CCCc1c[nH]c2ccccc12)NCCc1c[nH]c2ccccc12	8	-58	8	19	15*
Cn1c(=O)c2[nH]c(SCC(=O)NCCc3ccc(F)cc3)nc2n(C)c1=O	·	0	0	-5	·
O=C(Cc1ccccc1Cl)N1CCN(c2ncccn2)CC1	-4	3	-2	0	12*
COc1ccc2cc(-c3csc(-c4cccnc4)n3)ccc2c1	-2	8	-3	5	26*
CC(NC(=O)c1ccc(Cn2cc([N+](=O)[O-])cn2)cc1)c1ccccc1 (configuration not stated)	-2	-4	3	4	-1
O=C1NC(Cc2ccc(O)cc2)c2nc3ccc(Cl)cc3c(=O)n2-c2cc3ccccc3cc21 (configuration not stated)	19	-5	2	-3	·
Cn1c2ccccc2c2cc([N+](=O)[O-])ccc21	23	0	1	5	-3
COC(=O)C1CN(Cc2cn(CCOC(C)=O)nn2)CCS(=O)(=O)N1Cc1ccc(C)cc1 (configuration not stated)	·	1	-3	-7	·
Clc1nssc1=Nc1ccc(Br)cc1	-5	13	0	6	8
O=C1c2ccccc2C(=O)N1/N=C/c1ccc(O)c(O)c1	-7	-2	2	0	19*
COc1ccc(C(c2c(O)ccc3ccccc23)N2CCOCC2)c(OC)c1 (configuration not stated)	30	20*	1	8	0
COc1ccc2oc(=O)c(/C(C)=N/Nc3nc(-c4cc(C)ccc4C)cs3)cc2c1	41	2	-8	-18	-4
COc1ccc(Cn2cc(CN3CC=CS3(=O)=O)nn2)cc1	·	7	-6	-5	·
CCOC(=O)C1CCN(C(=O)CN2C(=O)c3ccccc3S2(=O)=O)CC1	-7	-6	-1	-5	18*
C=CCN(C(=O)[C@@H](C1CC1)[C@@H](O)c1ccc2ccccc2c1)c1ccccc1	·	-7	-1	5	·
C=CCn1cc(-c2ccc(Cl)cc2)cc(C#N)c1=O	9	6	-62	-203	-1
COc1cc(C(=O)Nc2c(C(=O)O)[nH]c3ccc(Br)cc23)cc(OC)c1OC	11	-37	-1	-2	10*
COc1ccc(C(=O)N(C)[C@H]2C[C@H]3c4[nH]c5cccc(-c6ccccc6)c5c4CCN3C[C@H]2[C@H](C)O)cc1	·	16	-57	-216	·
